Experimental data reported in PubChem BioAssay AID504332 (National Center for Advancing Translational Sciences (NCATS), 2011).
The whole screen tested about 350,000 compounds, of which about 31,000 (8.9%) were called active. About 15% were inconclusive and are not listed. The call rests on the fitted dose curve; in most records, active means well fitted inhibition curve with a large enough effect; inconclusive means small, poorly fitted or top-dose-only effect; inactive means no such curve, though single readings can be large or run the other way. The entries come from a sample that favours actives as a whole.

Target: Histone-lysine N-methyltransferase EHMT2 (Homo sapiens) (UniProt Q96KQ7)
Assay: qHTS Assay for Inhibitors of Histone Lysine Methyltransferase G9a; further: nearly all actives have a fitted effect of over 75% in size
Settings: G9a H3K9 monomethylation, AlphaScreen, 2 h; series mostly up to 59 µM
From the text: Methylated lysines, on the N-terminal tails of histone proteins serve as epigenetic markers to recruit factors that can then modify local chromatin structure to lead to functional consequences. G9a and other members of the SUV39 family of the SET domain-containing superfamily of histone lysine methyltransferases (HMT) have been identified to specifically methylate Lys9 of histone H3 (H3K9). G9a catalyzes the mono- and di-methylation of H3K9 in mammalian euchromatic regions, where the resulting H3K9me2 is indicative of transcriptional repression. […] The inhibition of G9a will result in transcriptional activation and work synergistically with DNA methyltransferase and histone deacetylase inhibitors, to kill cancer cells. This qHTS assay for identification of G9a inhibitors is a chemiluminescence based AlphaScreen (PerkinElmer). Methylation of biotinylated-histone peptide is measured through specific antibody-based detection, in conjunction with streptavidin-coated donor and anti-IgG antibody-coated acceptor beads. The method is particularly well suited for detection of inhibitors acting by the desired histone peptide competitive mechanism and is applicable to testing other HMTs. Although AlphaScreen has significant advantages with its utility in a variety of epigenetic target assays, the primary screening data provided in this deposition should be used with caution due to the prevalence of screening artifacts. An AlphaScreen counterscreen is highly recommended to be run against any putative actives to eliminate non specific artifacts. Alternatively, one can use other AlphaScreen assays in PubChem to filter out promiscuous hits. Quinn et al. A chemiluminescence-based method for identification of histone lysine methyltransferase inhibitors. Mol Biosyst 6(5): 782-8. 2010. PMID: 20567762 [2] Baell,Holloway. New substructure filters for removal of pan assay interference compounds (PAINS) from screening libraries and for their exclusion in bioassays. J Med Chem. 53(7):2719-40. 2010. PMID: 20131845 NIH Molecular Libraries Probe Production Network [MLPCN] NIH Chemical Genomics Center [NCGC] Structural Genomics Consortium (SGC) NIH Grant: 5U54 MH084681-02
To each well of a 1,536w plate, 2ul of HMT enzyme (final 20nM) were added, using a nanoliter dispenser. The G9a- and GLP-inhibitor BIX-01294 (CID: 25150857) are used as an intraplate control, with a 16-point titration in duplicate. A Kalypsys pin-tool transferred 23nl of library compound solution in DMSO to each well. Following a 15 min incubation of enzyme with compounds at room temperature, 1ul mixture of b-H3K9 peptide substrate (final 500nM) and SAM cofactor (final 20uM) were added. Reactions were allowed to proceed at room temperature for 2 hours. Methylated b-H3K9 peptide product was detected with 0.5 ug/mL rabbit polyclonal anti-monomethyl histone H3K9 antibody (Abcam Inc., Cambridge, MA) and 20 ug/mL each streptavidin-coated donor and anti-rabbit IgG acceptor AlphaScreen beads. Antibody and beads were added in a 1ul dispense, for a final volume of 4ul, and plates were incubated, protected from the light, for 10 min at room temperature. Microplates were then read on an EnVision multilabel plate reader using the 1,536 plate HTS AlphaScreen aperture (excitation time 80 ms, measurement time 240 ms).
On the % scale 0 is the no-effect control and ±100 the full control effect; potency means the concentration at half of the fitted maximal effect.

Histone-lysine N-methyltransferase EHMT2 (Homo sapiens), sequence (Q96KQ7 913-1193 limits assumed): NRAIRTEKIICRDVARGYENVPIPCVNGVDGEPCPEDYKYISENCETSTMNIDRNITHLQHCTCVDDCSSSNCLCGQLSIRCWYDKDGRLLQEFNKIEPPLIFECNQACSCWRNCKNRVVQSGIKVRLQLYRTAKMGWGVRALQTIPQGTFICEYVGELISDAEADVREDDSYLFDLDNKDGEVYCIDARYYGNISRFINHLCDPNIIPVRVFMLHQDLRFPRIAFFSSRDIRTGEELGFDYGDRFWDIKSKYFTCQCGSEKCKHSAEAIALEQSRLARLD

Potency, inactive:
Cc1ccc(Cl)cc1NC(=O)NC1COc2ccccc2C1 (stereo not given)
CN(CC(=O)Nc1ccc(Cl)cc1)C(=O)c1ccc(COc2ccccc2)cc1
O=C(CCC1CCCCC1)Nc1cc(C(F)(F)F)ccc1N1CCOCC1
c1ccc(-n2nnnc2N2CCOCC2)cc1
COc1ccc(-n2c(C)nc3c(cnn3-c3ccc(F)cc3)c2=O)cc1
COc1ccccc1N1CCN(C(CNC(=O)C(=O)NCc2ccc(C)cc2)c2cccnc2)CC1 (stereo not given)
CN(CCc1ccccn1)C1CCCN(S(=O)(=O)c2ccccc2Cl)C1 (stereo not given)
COc1ccccc1CN1CCC(CNC(=O)c2cnn(-c3ccccc3Cl)c2C2CCN(C(=O)OC(C)(C)C)CC2)CC1
Cc1ccc(S(=O)(=O)N2CCC(C(=O)Nc3cc(C)ccc3C)CC2)cc1
O=C(NC1(C(F)(F)F)N=C(c2ccccc2)N(C2CCCCC2)C1=O)c1ccccc1F (stereo not given)
COC(=O)C1=C(O)/C(=C/c2ccc(OCC(=O)Nc3ccccc3)cc2)N=C1C
CCOc1ccc(N(CC)S(=O)(=O)N2CCCC(C(=O)Nc3ccc(C(C)=O)cc3)C2)cc1 (stereo not given)
CCc1ccccc1NC(=O)N1CCC2(CC1)Oc1ccccc1C(=O)N2Cc1ccccc1F
Cc1cnc(NC(=O)c2ccc(Cl)nc2)s1
Cc1nn(CC(=O)NC2CCCCC2)c(=O)c2cccn12
Cn1cc(CNC(=O)c2ccc(OC3CCN(Cc4ccccn4)CC3)cc2)cn1
Cc1noc(/C=C/c2ccco2)c1S(=O)(=O)N1CCC(C(=O)Nc2ccc(Cl)cn2)CC1
COc1ccc(Cl)cc1NC(=O)C(C)Sc1nc2c(c(=O)[nH]1)CCCC2 (stereo not given)
CCOc1ccc(CNC(=O)c2cccc(Nc3nc4ccccc4n4nnnc34)c2)cc1OC
O=C(Nc1ccc(F)cc1F)c1cnn(-c2ccc(F)cc2)c1-n1cccc1
O=C(COC(=O)c1ccccc1)c1ccc2c(c1)OCCO2
CC(C)C(=O)NCC(c1cccs1)S(=O)(=O)c1ccc(F)cc1 (stereo not given)
COc1cc(OC)c(OC)cc1/C=C/c1nc2ccccc2c(=O)n1-c1ccc(Br)c(C)c1
CCC(=O)Nc1ccc(C(=O)N2CCN(C(=O)c3ccco3)CC2)cc1
CN=C1S/C(=C\c2ccc(Sc3ccc(Cl)cc3)o2)C(=O)N1C
CCCN(CCC)CCNC(=O)Cn1cnc2sc(C)c(S(=O)(=O)N3CCC(C)CC3)c2c1=O
COc1ccc(C(=O)Nc2ccc(N3CCC(C)CC3)cc2)cc1Br
CC(=O)Nc1ccc(C(=O)N(C2=NC(C)CS2)c2ccc(Cl)cc2)cc1 (stereo not given)
CCc1ccc(CN(Cc2ccco2)C(=O)c2ccccc2Cl)cc1
CN(Cc1ccc(F)cc1)C(=O)COc1ccc2ccccc2c1
CCc1nn(CCCC(=O)Nc2ccc(C)cc2C)c(=O)c2cc3occc3n12

Potency, active:
Oc1ccc(N=Cc2c(O)ccc3ccccc23)cc1 1 µM
CC1CN(C2CCN(C(=O)COc3ccccc3)CC2)CC(C)O1 (stereo not given) 8.91 µM
COc1ccc(S(=O)(=O)/N=C2\C=C(NS(=O)(=O)c3ccccc3)C(=O)c3ccccc32)cc1 8.91 µM
Cc1ccccc1CS(=O)(=O)CC1Nc2ccc(C(=O)NCc3ccc(Cl)cc3)cc2NC1=O (stereo not given) 10 µM
CC(C)OCC(O)CN1CCN(C(c2ccccc2)c2ccccc2)CC1 (stereo not given) 50.1 µM
CC(=O)Nn1cc2c(=O)n(C)c(=O)n(C)c2c1 35.5 µM
Cc1c2cnn(-c3ccccc3)c(=O)c2c(C)n1CCCC(=O)N1CCN(C)CC1 79.4 µM
O=C(CCCN=C1NS(=O)(=O)c2ccccc21)OCC(=O)c1ccc(F)c(F)c1 44.7 µM
Oc1ccc2ccccc2c1C=Nc1ccccc1 2.51 µM
C/C(=N/Nc1ccc(Cl)cc1)c1cnnc(-c2ccccc2)n1 39.8 µM

activity, negative = inhibition, inactive:
CCCc1cc(C(=O)Nc2ccc(Cl)cn2)cs1 164% [at 102 µM]
O=C(c1ccco1)N1CCC2(CC1)CN(c1ncccn1)C2 6.99% [at 12.7 µM]
CCOC(=O)N1CCN(Cc2nc(N)nc(Nc3ccc(C)cc3)n2)CC1 -23.8% [at 2.33 µM]
COc1ccc(NC(=O)CN(C)C(=O)c2n[nH]c3ccccc23)cc1 -20.6% [at 102 µM]
CS(=O)(=O)N1CCc2nc(-c3ccccc3)sc2C1 6.88% [at 102 µM]
CCC(C)C(N=C1NS(=O)(=O)c2ccccc21)C(=O)N1CCC(C)CC1 (stereo not given) -37.1% [at 102 µM]
Cc1ccc(N2C(=O)C3C(c4ccccc4)(C2=O)C3(c2ccccc2)c2ccccc2)cc1 (stereo not given) 28.9% [at 12.7 µM]
O=C(COC(=O)c1cc([N+](=O)[O-])ccc1NCc1ccccc1)NC1CCCCC1 -5.06% [at 102 µM]
Cc1ccc(OCC(=O)Nc2ccc(S(=O)(=O)Nc3ccccn3)cc2)cc1 -2.38% [at 102 µM]
